# Measurements published in PubChem BioAssay (EPA / NIEHS).
# Active and inactive are the calls of the source. Rule for the calls: active = hit-call score of the fitted dose curve at least 0.9, where 1 is the maximum; inactive = score below 0.9.
# Assays:
# [1] = ATG_Ets_CIS: Attagene CIS-FACTORIAL HepG2 Assay for human Erythroblast Transformation Specific (ETS) (AID 2282941); settings: HepG2 ETS cis-reporter transcription, actives raise or lower the signal
# Method in brief: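 HepG2 cells transiently transfected with cis-promoter reporter transcription units were dosed for 24 h; reporter mRNA was measured by RT-PCR, 6-FAM primer extension, HpaI digestion and capillary electrophoresis, with bidirectional fitting against DMSO baseline.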
# [2] = biological target: Hepatocyte nuclear factor 3-beta (Homo sapiens) (UniProt Q9Y261); test: ATG_FoxA2_CIS: Attagene CIS-FACTORIAL HepG2 Assay for human Forkhead box A2 (FOXA2) (AID 2282942); settings: HepG2 cis-reporter transcription factor activity, 24 h; actives raise or lower the signal
# Hepatocyte nuclear factor 3-beta (Homo sapiens), sequence (Q9Y261 whole entry, looked up): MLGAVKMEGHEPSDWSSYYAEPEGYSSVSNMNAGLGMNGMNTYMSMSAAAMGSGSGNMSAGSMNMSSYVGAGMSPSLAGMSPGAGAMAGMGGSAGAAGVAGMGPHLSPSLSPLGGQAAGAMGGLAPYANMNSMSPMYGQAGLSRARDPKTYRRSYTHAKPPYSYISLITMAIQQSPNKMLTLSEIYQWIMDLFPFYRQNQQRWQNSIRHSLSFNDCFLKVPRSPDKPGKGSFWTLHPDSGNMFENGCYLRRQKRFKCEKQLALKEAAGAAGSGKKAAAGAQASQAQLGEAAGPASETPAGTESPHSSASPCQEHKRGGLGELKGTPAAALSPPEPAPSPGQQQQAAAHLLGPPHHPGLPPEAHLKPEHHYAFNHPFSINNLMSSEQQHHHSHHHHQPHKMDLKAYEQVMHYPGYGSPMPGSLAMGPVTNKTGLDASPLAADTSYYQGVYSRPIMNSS
# Method in brief: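 Endogenous transcription factor activity is captured via cis-element-driven reporter transcripts in transfected HepG2. Total RNA taken at 24 h post-dosing; labelled RT-PCR products resolved by capillary electrophoresis. Gain or loss fitted versus DMSO.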
# [3] = ATG_FoxO_CIS: Attagene CIS-FACTORIAL HepG2 Assay for human Forkhead box O (FoxO) (AID 2282943); settings: HepG2 Attagene cis-reporter, FoxO element, mRNA; actives raise or lower the signal
# Method in brief: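 24 h chemical exposure, HepG2 with transient cis-MRTU transfection. RNA extraction, oligo(dT) RT, reporter-specific PCR, primer-extension labelling, HpaI digestion, CE fragment analysis; bidirectional fit, DMSO baseline.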
# [4] = ATG_GATA_CIS: Attagene CIS-FACTORIAL HepG2 Assay for human GATA Binding Protein (AID 2282944); settings: HepG2 GATA cis-element reporter, Attagene multiplex mRNA; actives raise or lower the signal
# Method in brief: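 Endogenous transcription factor activity was captured through cis-promoter-driven reporters in transfected HepG2 cells. After 24 h exposure, reporter transcripts were quantified by RT-PCR with fluorescent capillary electrophoresis, and responses fitted both directions against DMSO.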
# [5] = ATG_GLI_CIS: Attagene CIS-FACTORIAL HepG2 Assay for human Zinc Finger Protein GLI1 (AID 2282945); settings: HepG2, Attagene cis-factorial reporter mRNA, GLI element; actives raise or lower the signal
# Method in brief: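 HepG2 cells transiently transfected with cis-promoter multiplexed reporter units report endogenous transcription factor activity. After 24 h chemical exposure, reporter mRNA was quantified by RT-PCR, 6-FAM labelling, HpaI digestion and capillary electrophoresis, with bidirectional fitting against DMSO.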
# [6] = biological target: Bile acid receptor (Homo sapiens) (UniProt Q96RI1); test: ATG_IR1_CIS: Attagene CIS-FACTORIAL HepG2 Assay for human Nuclear Receptor Subfamily 1 Group H Member 4 (NR1H4), IR1 submotif (AID 2282946); settings: IR1 reporter transcription, actives raise or lower the signal
# Bile acid receptor (Homo sapiens), sequence (Q96RI1 whole entry, looked up): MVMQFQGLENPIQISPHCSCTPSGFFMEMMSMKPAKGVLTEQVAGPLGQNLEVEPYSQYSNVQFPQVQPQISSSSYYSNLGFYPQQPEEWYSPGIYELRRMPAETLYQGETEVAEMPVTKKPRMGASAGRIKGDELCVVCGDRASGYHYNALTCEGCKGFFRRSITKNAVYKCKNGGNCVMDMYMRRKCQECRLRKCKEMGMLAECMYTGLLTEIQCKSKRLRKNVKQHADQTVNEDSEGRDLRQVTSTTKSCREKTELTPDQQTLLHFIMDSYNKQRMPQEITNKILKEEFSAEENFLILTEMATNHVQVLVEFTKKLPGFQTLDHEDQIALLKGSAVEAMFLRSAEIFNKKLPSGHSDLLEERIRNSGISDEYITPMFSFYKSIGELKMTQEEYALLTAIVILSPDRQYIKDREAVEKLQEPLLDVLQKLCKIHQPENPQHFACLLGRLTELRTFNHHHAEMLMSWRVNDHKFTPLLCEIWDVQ
# Method in brief: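 Transient MRTU transfection, HepG2; 24 h dosing; RNA → RT-PCR → 6-FAM primer extension → HpaI digest → capillary electrophoresis fluorescence. Gain/loss of signal fitted relative to DMSO.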
# [7] = ATG_ISRE_CIS: Attagene CIS-FACTORIAL HepG2 Assay for human Interferon Regulatory Factor 1 (IRF1) binding to an Interferon-Stimulated Response Element (ISRE) (AID 2282948); settings: HepG2 ISRE cis-reporter (Attagene), mRNA transcription readout; actives raise or lower the signal
# Method in brief: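 HepG2 cells transiently transfected with multiplexed cis-promoter reporter units; after 24 h compound exposure, reporter mRNA quantified by RT-PCR, FAM labelling, HpaI digestion and capillary electrophoresis. Bidirectional fit versus DMSO baseline.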
# [8] = ATG_M_32_CIS: Attagene CIS-FACTORIAL HepG2 Assay for M32 Transcription Factor (Internal Marker) (AID 2282949); settings: HepG2 Attagene cis-factorial M32 reporter, mRNA; actives raise or lower the signal;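 note: background control marker of the multiplexed CIS panel rather than a real target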
# Method in brief: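 HepG2 cells transiently transfected with multiplexed cis-regulated reporter units, dosed 24 h. Reporter mRNA quantified by RT-PCR, 6-FAM labelling, HpaI digestion and capillary electrophoresis; bidirectional fit vs DMSO.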
# [9] = ATG_M_06_CIS: Attagene CIS-FACTORIAL HepG2 Assay for M06 Transcription Factor (Internal Marker) (AID 2282950); settings: HepG2 Attagene CIS-FACTORIAL M06 internal marker reporter; actives raise or lower the signal
# Method in brief: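 Steps: transfect HepG2 with multiplexed cis-element reporter constructs; dose chemical 24 h; extract RNA with DNase treatment; reverse-transcribe, PCR-amplify, 6-FAM label, HpaI digest; separate fragments by capillary electrophoresis. Activity fitted both directions versus DMSO.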
# [10] = ATG_GRE_CIS: Attagene CIS-FACTORIAL HepG2 Assay for human Glucocorticoid Response Elements (GRE) (AID 2282947); settings: HepG2 GRE cis-reporter, Attagene multiplex mRNA; actives raise or lower the signal
# Method in brief: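 Following 24 h chemical exposure of transiently transfected HepG2 cells, total RNA was reverse-transcribed and reporter cDNA amplified, fluorescently labelled and sized by capillary electrophoresis. Signal gain or loss was fitted relative to DMSO vehicle.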
Compound,outcome [1],outcome [2],outcome [3],outcome [4],outcome [5],outcome [6],AC50 [7],outcome [8],outcome [9],outcome [7],outcome [10],AC50 [6],AC50 [3],AC50 [4],AC50 [5],AC50 [1],AC50 [2]
Clc1cc(C(Cl)(Cl)Cl)cnc1Cl,inactive,inactive,inactive,inactive,inactive,inactive,9.08 µM (active),inactive,inactive,,,,,,,,
Nc1cccnc1,inactive,inactive,inactive,inactive,inactive,inactive,,inactive,inactive,inactive,,,,,,,
N#Cc1ccc(Cl)cc1,inactive,inactive,inactive,inactive,inactive,,,inactive,inactive,inactive,inactive,,,,,,
O=S(=O)(c1ccc(Cl)cc1)c1cc(Cl)c(Cl)cc1Cl,inactive,inactive,inactive,inactive,inactive,,,inactive,inactive,,inactive,19.3 µM (active),,,,,
C=CCOC(N)=O,inactive,inactive,inactive,inactive,inactive,,,inactive,inactive,inactive,inactive,,,,,,
CCCCC(CC)COC(=O)Cl (stereo unspecified),inactive,inactive,inactive,inactive,inactive,inactive,,inactive,inactive,inactive,inactive,,,,,,
O=C(O)C1(c2ccc3c(c2)OC[C@H](Cc2ccc(-c4ccccc4)cc2)[C@H]3O)CCCC1,inactive,inactive,inactive,inactive,inactive,inactive,,inactive,inactive,,,,,,,,
CN(CCCC(O)c1cccnc1)N=O (stereo unspecified),inactive,inactive,inactive,inactive,inactive,inactive,,inactive,inactive,,inactive,,,,,,
O=NN1CCOCC1,inactive,inactive,inactive,inactive,inactive,,,inactive,inactive,inactive,inactive,,,,,,
CCCCCCCCCCCCCl,inactive,inactive,inactive,inactive,inactive,,,inactive,inactive,inactive,inactive,,,,,,
CCNc1nc(NCC)nc(SC)n1,inactive,inactive,inactive,inactive,inactive,,,inactive,inactive,inactive,inactive,,,,,,
Brc1ccc(Br)cc1,inactive,inactive,inactive,inactive,inactive,inactive,,inactive,inactive,,inactive,,,,,,
CCOC(=O)Cc1ccccc1,inactive,inactive,inactive,inactive,inactive,inactive,,inactive,inactive,,inactive,,,,,,
CC(=Cc1ccccc1)[N+](=O)[O-],inactive,inactive,,,,,7.14 µM (active),inactive,inactive,,inactive,5.55 µM (active),11.1 µM (active),16.8 µM (active),20.1 µM (active),,
CCCCN(CCCC)C(=S)[S-].CCCCN(CCCC)C(=S)[S-].[Ni+2],inactive,inactive,inactive,inactive,inactive,,,inactive,inactive,inactive,inactive,,,,,,
O=c1nc(O)n(Cl)c(=O)n1Cl,inactive,inactive,inactive,inactive,inactive,,,inactive,inactive,inactive,inactive,,,,,,
COC(=O)c1cc(Oc2ccc(Cl)cc2Cl)ccc1[N+](=O)[O-],inactive,inactive,inactive,inactive,inactive,,,inactive,inactive,inactive,inactive,,,,,,
ClCc1ccccc1CCl,,,inactive,inactive,,,45.9 µM (active),inactive,inactive,,inactive,,,,33.4 µM (active),15.7 µM (active),33.4 µM (active)
N#CCC#N,inactive,inactive,inactive,inactive,inactive,,,inactive,inactive,inactive,inactive,,,,,,
CC(C)CP(=S)(S)CC(C)C,inactive,inactive,inactive,inactive,inactive,inactive,,inactive,inactive,,inactive,,,,,,
CC1(C)[C@H](/C=C2\CCSC2=O)[C@@H]1C(=O)OCc1coc(Cc2ccccc2)c1,inactive,inactive,inactive,inactive,inactive,,,inactive,inactive,inactive,inactive,,,,,,
c1ccc2sc(SNC3CCCCC3)nc2c1,inactive,inactive,inactive,inactive,,inactive,,inactive,inactive,inactive,inactive,,,,159 µM (active),,
CNC(=O)CSP(=O)(OC)OC,inactive,inactive,inactive,inactive,inactive,,,inactive,inactive,inactive,inactive,,,,,,
C1CCC(C2CCCCC2)CC1,inactive,inactive,inactive,inactive,inactive,inactive,,inactive,inactive,inactive,,,,,,,
CS(=O)(=O)c1ccc(C(=O)C2C(=O)CCCC2=O)c(Cl)c1COCC(F)(F)F,inactive,inactive,inactive,inactive,inactive,,,inactive,inactive,inactive,inactive,,,,,,
N#Cc1cccnc1,inactive,inactive,inactive,inactive,inactive,,,inactive,inactive,inactive,inactive,,,,,,
CCOC(=O)CCN(SN(C)C(=O)Oc1cccc2c1OC(C)(C)C2)C(C)C,inactive,inactive,inactive,inactive,inactive,,,inactive,inactive,inactive,inactive,100 µM (active),,,,,
